# Test results published in ChEMBL document CHEMBL3988442, “University of Dundee, Small-Polar-MMV Screening Library” (2021).
# The whole screen tested about 69,000 compounds, of which about 1,000 (1.4%) showed an effect of 50% or more. The sample as a whole holds a higher share of strong results than the screen did.
# System: Leishmania donovani
# Experiment: Leishmania intramacrophage assay
# Format: functional, organism-based
# Set-up: scale not given: in the data most compounds retested in dose-response had high values
smiles,measurement,setting,value
Cc1cc(CNS(=O)(=O)CCCC#N)ccc1N(C)C,Percent Effect,"30.3 µM, […]",31.94%
CCOc1ncnc2c1CCN(Cc1csc(C)n1)CC2.O=C(O)C(F)(F)F,Percent Effect,"30.3 µM, […]",25.55%
CCOc1cc2c(cc1CNC(Cc1cccs1)c1nccs1)OCO2.Cl (stereo not drawn),Percent Effect,"30.3 µM, […]",32.16%
Cc1nccc(-c2ccccc2)c1C(=O)N1CCC2(CCCO2)CC1,Percent Effect,"30.3 µM, […]",-0.7591%
Cc1[nH]c(-c2ccccc2)nc1C(=O)N1CCC(O)(CO)CC1,Percent Effect,"30.3 µM, […]",20.13%
Cc1[nH]c(-c2ccccc2)nc1C(=O)N1CCC2(CCCO2)CC1,Percent Effect,"30.3 µM, […]",62.09%
CS(=O)(=O)Cc1cccc(C(=O)N2CCCC(n3cccn3)C2)c1 (stereo not drawn),Percent Effect,"30 µM, 30.03 µM",-5.751%
CCc1ccc(C(=O)N2CCC(c3nncn3CC)CC2)o1,Percent Effect,"30.3 µM, […]",-10.9%
COc1cc(CNC(=O)c2csc(Br)c2)ccn1,Percent Effect,"30.3 µM, […]",18.58%
Cc1cc(CN(CC(N)=O)CC(C)C)on1,Percent Effect,"30.3 µM, […]",34.94%
Cc1ccc(-c2cc(CN(CC(N)=O)CC(C)C)on2)cc1,Percent Effect,"30.3 µM, […]",57.13%
Cc1cc(CN(CC(N)=O)CC(C)C)no1,Percent Effect,"30.3 µM, […]",34.93%
CN(C)C(=O)CO[C@H]1CN(Cc2ccc3c(c2)OCO3)[C@@H]2COC[C@H]12.O=C(O)C(F)(F)F,Percent Effect,"30.3 µM, […]",10.2%
O=C(O)Cc1cccc(-n2ccnc2-c2ccc(Cl)s2)c1,Percent Effect,"30.3 µM, […]",-13.71%
CC(NC(=O)NCCCO)c1ccc2c(c1)NC(=O)CO2 (stereo not drawn),Percent Effect,30 µM,9.165%
CC(NC(=O)C1CCN(C(C)C)CC1)c1nncn1C1CCCC1 (stereo not drawn),Percent Effect,"30.3 µM, […]",38.57%
CC(NC(=O)C1CCCC1)c1nncn1C(C)C (stereo not drawn),Percent Effect,"30.3 µM, […]",53.36%
CC(NC(=O)C1CCN(C(=O)C2CC2)CC1)c1nncn1C(C)C (stereo not drawn),Percent Effect,"30.3 µM, […]",27.99%
Cc1ccc(CN2CCOC3(CCCN(c4cccc(F)c4)C3)C2)o1.O=C(O)C(F)(F)F.O=C(O)C(F)(F)F (stereo not drawn),Percent Effect,"30.3 µM, […]",23.02%
O=C(NCCCOC1CCCCC1)C1NCCc2[nH]cnc21 (stereo not drawn),Percent Effect,"30.3 µM, […]",6.477%
COC(=O)NCC(=O)N1CCC(c2cc3ccccc3[nH]2)CC1,Percent Effect,"30.3 µM, […]",11.64%
N#CCCCS(=O)(=O)NC1(c2cccc(Cl)c2)CC1,Percent Effect,"30.3 µM, […]",17.77%
CCS(=O)(=O)N1CCc2ccc(NC(=O)Nc3cccc(F)c3)cc21,Percent Effect,"30.3 µM, […]",17.8%
CCS(=O)(=O)N1CCc2ccc(NC(=O)Nc3cccc(SC)c3)cc21,Percent Effect,"30 µM, 30.03 µM",59.71%
CCS(=O)(=O)N1CCc2ccc(NC(=O)Nc3ccccc3)cc21,Percent Effect,"30.3 µM, […]",14.09%
CC(=O)N(Cc1ncc(C(C)C)o1)C1CCN(Cc2cc(C)no2)C1 (stereo not drawn),Percent Effect,30 µM,25.52%
O=C1CN(C(=O)C2CN(c3ccccc3)CCO2)CCN1 (stereo not drawn),Percent Effect,"30.3 µM, […]",40.28%
CN(C)CCn1c(=O)n(C)c(=O)c2ccccc21.Cl,Percent Effect,"30.3 µM, […]",-33.87%
O=C(NCCCN1CCCCC1)c1n[nH]c(=O)c2ccccc12,Percent Effect,"30.3 µM, […]",20.29%
CC(C)n1c(=O)c2ccccc2n(CCN2CCCCC2)c1=O,Percent Effect,"30.3 µM, […]",52.87%
O=C(NCCN1CCCCCC1)c1n[nH]c(=O)c2ccccc12,Percent Effect,"30.3 µM, […]",-32.33%
CC(C)n1c(=O)c2ccccc2n(CCN(C)C)c1=O.Cl,Percent Effect,"30.3 µM, […]",50.24%
CC(C)n1c(=O)c2ccccc2n(CCCN(C)C)c1=O.Cl,Percent Effect,"30.3 µM, […]",-9.627%
CCOCCn1nnc(C2(NC(=O)c3ccccc3)CCCC2)n1,Percent Effect,"30 µM, 30.03 µM",1.124%
Cc1ccc(OC2(C(=O)N(C)Cc3ccoc3)CCNCC2)cc1,Percent Effect,"30.3 µM, […]",83.11%
CN(Cc1ccoc1)C(=O)C1(Oc2ccc(Cl)cc2)CCNCC1,Percent Effect,"30.3 µM, […]",-16.66%
CN(Cc1ccncn1)C(=O)C1(Oc2ccc(Cl)cc2)CCNCC1,Percent Effect,"30.3 µM, […]",12.34%
NC(=O)c1cccc2nc([C@H]3CCN(Cc4ccccn4)C3)[nH]c12,Percent Effect,"30.3 µM, […]",53.25%
NC(=O)c1cccc2nc([C@H]3CCN(Cc4ccccc4F)C3)[nH]c12,Percent Effect,"30.3 µM, […]",22.02%
Cc1ccc(CN2CC[C@H](c3nc4cccc(C(N)=O)c4[nH]3)C2)cc1,Percent Effect,"30.3 µM, […]",-18.93%
c1ccc(C(CC2CN(Cc3c[nH]cn3)CCO2)c2ccccc2)cc1 (stereo not drawn),Percent Effect,"30.3 µM, […]",20.85%
CN(C)S(=O)(=O)N(C)C(c1cccc(F)c1)c1ccccn1 (stereo not drawn),Percent Effect,30 µM,24.26%
Clc1ccc(N2CCC(C3CCN(Cc4cccnc4)CC3)C2)nc1 (stereo not drawn),Percent Effect,"30.3 µM, […]",-2.762%
Clc1ccc(CN2CCC(C3CCN(Cc4cccnc4)CC3)C2)cc1 (stereo not drawn),Percent Effect,"30.3 µM, […]",51.57%
Clc1cccnc1N1CCC(C2CCN(Cc3cccnc3)CC2)C1 (stereo not drawn),Percent Effect,"30.3 µM, […]",-17.23%
Cc1ncsc1CN(Cc1ccccc1)Cc1ncc[nH]1,Percent Effect,"30.3 µM, […]",-37.36%
Cc1ncsc1C(=O)N(C)Cc1ccncc1,Percent Effect,"30 µM, 30.03 µM",-5.146%
Cc1ncsc1CN(Cc1ccccc1)Cc1ccncc1,Percent Effect,"30.3 µM, […]",55.73%
Cc1noc(C2CCN(CC(=O)N3CCNC(=O)C3)CC2)n1,Percent Effect,"30.3 µM, […]",-15.33%
O=C(O)C1(Cc2cccc(Cl)c2)CCCN(c2ncnc3[nH]ccc23)C1 (stereo not drawn),Percent Effect,"30.3 µM, […]",20.11%
CCCSc1nn(CCCN(C)C)c2nc3sc(C)c(CC)c3c(=O)n12,Percent Effect,"30.3 µM, […]",-2.726%
O=C(c1ccoc1)N1Cc2cnn(CC3CC3)c2C(COCC2CC2)C1 (stereo not drawn),Percent Effect,"30.3 µM, […]",-14.05%
CC(C)C(=O)N1CCC(c2c(C(N)=O)sc3ccccc23)C1 (stereo not drawn),Percent Effect,"30.3 µM, […]",2.33%
CS(=O)(=O)CCCN1CCN(C(C#N)c2ccccc2)CC1 (stereo not drawn),Percent Effect,"30.3 µM, […]",16.78%
CC(C)S(=O)(=O)CCN1CCN(C(C#N)c2ccccc2)CC1 (stereo not drawn),Percent Effect,"30.3 µM, […]",27.38%
CCCS(=O)(=O)CCN1CCN(C(C#N)c2ccccc2)CC1 (stereo not drawn),Percent Effect,"30.3 µM, […]",50.86%
CC(C)c1nc(C2CCCN(C(=O)CCc3cscn3)C2)no1 (stereo not drawn),Percent Effect,30 µM,12.46%
Cc1oncc1C(=O)NCC1(O)CCc2ccccc2C1 (stereo not drawn),Percent Effect,"30.3 µM, […]",25.53%
Cc1nn(C)c(Cl)c1CNCc1cccnc1N1CCOCC1.Cl,Percent Effect,"30 µM, 30.03 µM",2.073%
Cc1nn(C)c(Cl)c1CNCc1cccnc1N1CCCCC1.Cl,Percent Effect,"30.3 µM, […]",-11.04%
Cc1nn(C)c(Cl)c1CNCc1cccnc1N1CCN(C)CC1.Cl,Percent Effect,"30 µM, 30.03 µM",52.88%
Cc1ccc(C)c(S(=O)(=O)CCNC2CCc3ncnn3C2)c1 (stereo not drawn),Percent Effect,30 µM,28.38%
CCc1ncc(CN[C@@H]2CCCN(C(C)=O)[C@H]2c2ccc(C)s2)cn1.Cl,Percent Effect,"30.3 µM, […]",12.48%
Cc1nc(-c2cc(C(=O)NCCN3CCOCC3)c3ccccn23)cs1.O=C(O)C(F)(F)F,Percent Effect,"30.3 µM, […]",-52.36%
CC(C)c1nc(-c2cc(C(=O)N3CCN(C)CC3)c3ccccn23)cs1.O=C(O)C(F)(F)F,Percent Effect,"30.3 µM, […]",16.88%
CC(C)c1nc(-c2cc(C(=O)NCCN(C)C)c3ccccn23)cs1.O=C(O)C(F)(F)F,Percent Effect,"30.3 µM, […]",74.71%
CC(C)c1nc(-c2cc(C(=O)NCCCO)c3ccccn23)cs1,Percent Effect,"30.3 µM, […]",30%
CC(C)c1nc(-c2cc(C(=O)O)c3ccccn23)cs1,Percent Effect,"30.3 µM, […]",-0.8279%
Cc1cnc(CNc2ccc(C(=O)NCc3ccco3)cc2C)o1,Percent Effect,"30.3 µM, […]",-20.82%
O=C(O)C(F)(F)F.c1cc(CNCC2Cn3nncc3CO2)co1 (stereo not drawn),Percent Effect,"30.3 µM, […]",20.1%
CCCn1nnnc1COC(=O)C1COc2ccc(Cl)cc2C1 (stereo not drawn),Percent Effect,"30.3 µM, […]",-4.057%
O=C(NCC1(c2cccc(F)c2)CC1)N1CCC2(CCOC2)C1 (stereo not drawn),Percent Effect,"30.3 µM, […]",-5.939%
CC1(C)OC(=O)N(CC(=O)N2CCC(c3ccccc3Cl)C2)C1=O (stereo not drawn),Percent Effect,"30.3 µM, […]",16.86%
CC(=O)N1CCC(Cc2cnc(C(=O)N3CCCC3)cn2)C1 (stereo not drawn),Percent Effect,"30.3 µM, […]",-5.476%
CCOCc1ccccc1CNc1ccc2nncn2n1,Percent Effect,"30.3 µM, […]",18.04%
CCn1ncc(Nc2[nH]cnc3nc(C)nc2-3)c1C,Percent Effect,"30.3 µM, […]",-7.482%
CCn1ncc(Nc2[nH]cnc3nncc2-3)c1C,Percent Effect,"30.3 µM, […]",61.85%
CCn1ncc(CNc2[nH]cnc3nncc2-3)c1C,Percent Effect,"30.3 µM, […]",46.44%
N#Cc1c(F)cccc1N1CCCC(C(=O)Nc2nccs2)C1 (stereo not drawn),Percent Effect,"30.3 µM, […]",38.57%
Cc1ccc(C(=O)NCc2ccc(N(C)C)cc2)cn1,Percent Effect,"30.3 µM, […]",1.485%
CN(c1ccc(CNC(=O)c2ccc(O)nc2)cc1)C1CCCCC1,Percent Effect,"30.3 µM, […]",57.37%
CN(c1ccc(CNC(=O)c2c[nH]c(=O)c(Cl)c2)cc1)C1CCCCC1,Percent Effect,"30.3 µM, […]",30.08%
CNC(=O)c1cc(C)n(-c2ccccc2)n1,Percent Effect,"30.3 µM, […]",21.3%
Cc1cnc(CN(C)C2CCN(Cc3nc4ccccc4n3C)C2)o1 (stereo not drawn),Percent Effect,"30 µM, 30.03 µM",57.21%
CC(=O)N(Cc1ncc(C)o1)C1CCN(Cc2cccc(C#N)c2)C1 (stereo not drawn),Percent Effect,"30 µM, 30.03 µM",6.646%
CC(=O)N(Cc1ncc(C)o1)C1CCN(Cc2ccncc2Cl)C1 (stereo not drawn),Percent Effect,"30 µM, 30.03 µM",31.13%
Cc1nnc(CN(C)C2CCN(Cc3nc4ccccc4n3C)C2)o1 (stereo not drawn),Percent Effect,30 µM,31.75%
Cc1cnc(CN(C)C2CCN(Cc3nc4ccccc4o3)C2)o1 (stereo not drawn),Percent Effect,30 µM,8.725%
O=C(c1ccccc1O)N1CCn2c(nnc2C(F)(F)F)C1,Percent Effect,"30.3 µM, […]",-5.557%
CCN(CC)Cc1cc(=O)n2c(n1)CN(C(=O)c1ccc[nH]1)CCC2,Percent Effect,"30.3 µM, […]",36.34%
c1ccc(-c2nnc3ccc(N4CCC5(CCOC5)C4)nn23)cc1 (stereo not drawn),Percent Effect,"30.3 µM, […]",-7.106%
CCN(CCCNC(=O)Nc1ccccc1C(C)C)S(C)(=O)=O,Percent Effect,"30.3 µM, […]",27.9%
Cn1ccc2c(C(=O)NCCCN3CCCC3)cccc21,Percent Effect,"30.3 µM, […]",16.97%
CCN(CC)CCNC(=O)c1cnc(C(C)(C)C)s1,Percent Effect,"30 µM, 30.03 µM",10.1%
O=C(NCCCN1CCCC1=O)c1ccc(-n2ccc3ccccc32)s1,Percent Effect,"30.3 µM, […]",32.92%
O=C(NCCCN1CCCCC1)c1ccc(-n2ccc3ccccc32)s1,Percent Effect,"30 µM, 30.03 µM",94.7%
O=C(NCCN1CCOCC1)c1ccc(-n2ccc3ccccc32)s1,Percent Effect,"30 µM, 30.03 µM",37.35%
CCN(CC)CCNC(=O)c1ccc(-n2ccc3ccccc32)s1,Percent Effect,"30.3 µM, […]",95.71%
O=C(NCCCN1CCOCC1)c1ccc(-n2ccc3ccccc32)s1,Percent Effect,"30.3 µM, […]",90.86%
CCC1CN(CC(=O)NCCN(CC)CC)c2ccccc2S1 (stereo not drawn),Percent Effect,"30.3 µM, […]",24.72%
CCOCCCC(=O)Nc1[nH]nc(-c2ccncc2)c1C,Percent Effect,"30.3 µM, […]",25.28%
CC(C)(O)C1CCN(C(=O)Nc2nc(-c3ccccc3)ns2)CC1,Percent Effect,"30 µM, 30.03 µM",46.85%
CC(C)(CO)CCCNC(=O)N1CCc2c(F)ccc(F)c2C1,Percent Effect,"30.3 µM, […]",-32.7%
